We go through 6 compounds from PubChem BioAssay (NCATS).

The structures appear in SMILES notation. Records with an inconclusive call do not appear. Calls of active or inactive are those of the source. Unless noted, calls come from the whole dose curve; as a rule, active = well fitted curve in the direction sought with a large enough effect; inconclusive = small, poorly fitted or top-dose-only effect, or another doubt; inactive = no such curve, though single readings can be large; an effect the other way counts as inactive or inconclusive.

The nature of assay [1]: Quantitative high throughput screen for delayed death inhibitors of the malarial parasite plastid, 96 hour incubation (AID 488745). Note: nearly all actives have a fitted effect of over 70% in size. Note: potency is the fitted concentration of half-maximal effect. The method in brief:
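Readout is firefly luciferase luminescence from an integrated reporter in P. falciparum; lower signal marks inhibited growth. Cultures at 2% hematocrit and 0.1% parasitemia were treated with compound across two generations (96 h, 37 C, 5% CO2).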

Assay [2] is described as follows: Quantitative high throughput screen for delayed death inhibitors of the malarial parasite plastid, 48 hour incubation (AID 488752). Note: nearly all actives have a fitted effect of over 65% in size. Note: potency is the fitted concentration of half-maximal effect. The method in brief:
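First, compound was pinned into RPMI 1640 medium containing 0.5% Albumax. Next, reporter-parasite-infected erythrocytes were added to 2% hematocrit and 0.1% parasitemia. After 48 h at 37 C under 5% CO2, luciferase detection reagent was added and luminescence read.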

The target of assay [3] is Thioredoxin reductase 1, cytoplasmic (Rattus norvegicus) (UniProt O89049). Nature of the assay: qHTS Assay for Substrates of Mammalian Selenoprotein Thioredoxin Reductase 1 (TrxR1) (AID 488772).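 Note: series mostly up to about 57 µM; 0% is about no effect; a drop in NADPH fluorescence below the no-compound background marks a TrxR1 substrate.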 The method in brief:
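In this dual-purpose format, potential substrates are identified from the first fluorescence read after selenite addition, not from the 8-minute delta. Rat enzyme is preincubated with NADPH and then with compound at ~22 deg C.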
On the technique in general: qHTS replaces the single test concentration by a dilution series.

Assay [4] deals with Flap endonuclease 1 (Homo sapiens) (UniProt P39748). Nature of the assay: qHTS Validation Assay for the Inhibitors of Human Flap endonuclease 1 (FEN1) (AID 488816). Note: % is set by controls: 0 for no effect and ±100 for the full control effect. The method in brief:
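Steps: add FEN1 (10 nM reagent) or buffer only; pin compounds; hold 15 min at room temperature; start with substrate, 50 nM final; read at 0 and 15 min; correct, normalize and fit a four-parameter Hill curve.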

The target in assay [5] is M-phase phosphoprotein 8 (Homo sapiens) (UniProt Q99549). Nature of the assay: qHTS Validation Assay for Inhibitors for MPP8 Chromodomain Interactions with Methylated Histone Tails (AID 488949). Note: nearly all actives have a fitted effect of over 55% in size. Note: potency is the fitted concentration of half-maximal effect. The method in brief: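 AlphaScreen read-out: streptavidin donor and nickel chelate acceptor beads (final 10 ug/mL), 30 min in the dark at RT. Complex of 50 nM MPP8 and 50 nM b-H3(1-18)K9me3 peptide had been exposed to compounds for 30 min beforehand.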

Assay [6] addresses Methanococcus maripaludis chaperonin (MmCpn) (UniProt Q6LX38). The assay can be described thus: High-Throughput Screening for Modulators of Cytosolic Chaperonin Activity: MmCpn Primary Screen (AID 488978). Note: 0% is about no effect. The method in brief: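 ADP formation read by HTRF Transcreener, 665/590 nm emission after 320 nm excitation. Enzyme: archaeal chaperonin at 50 nM final; substrate ATP 30 uM final; 10 min, 37C, after 5 min compound preincubation at RT.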

Assay [7] has as its target Transient receptor potential cation channel subfamily V member 1 (Homo sapiens) (UniProt Q8NER1). Nature of the assay: HTS Assay for Compounds that Act as Enhancers of the Vanilloid Receptor 1 (AID 488979). Note: 0% is about no effect. An outline of the steps: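 TRPV1-expressing cells loaded with Fluo-8 calcium dye; compounds added and calcium influx read kinetically for 3 min (agonist phase), then capsaicin at EC20 added and read 2 min more for enhancement. Fluorescence ex 480/em 520 nm.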

For assay [8], the target named is Thyrotropin receptor (Homo sapiens) (UniProt P16473). Nature of the assay: qHTS Assay for Antagonists of the Thyroid Stimulating Hormone Receptor (AID 488980). Note: series mostly up to about 58 µM; 0% is about no effect. The method in brief:
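TSHR-HEK293 cells; 70 uM RO 20-1724 PDE inhibitor; compound + EC80 TSH (4 nM final); anti-cAMP cryptate antibody/cAMP-d2 in lysis buffer, 30 min RT; HTRF 665/620 nm read.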

Assay [9] has as its target D(1A) dopamine receptor (Homo sapiens) (UniProt P21728). Nature of the assay: HTS Assay for Allosteric Agonists of the Human D1 Dopamine Receptor: Primary Screen for Agonists (AID 488981). Note: 0% is about no effect. An outline of the steps: (§1)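 Tetracycline-induced HEK293 T-REx cells force-coupled to calcium signalling were incubated overnight at 30 C and dye-loaded at room temperature. Calcium flux over 180 s after compound addition flagged agonists; a further 180 s read after EC20 dopamine flagged potentiators.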

The target is the same in assay [10]. Nature of the assay: HTS Assay for Allosteric Agonists of the Human D1 Dopamine Receptor: Primary Screen for Potentiators (AID 488982). Note: 0% is about no effect. The method in brief: as §1
Assay [11] has the same target. Nature of the assay: HTS Assay for Allosteric Agonists of the Human D1 Dopamine Receptor: Primary Screen for Antagonists (AID 488983).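 Note: calcium flux response to an EC80 dopamine challenge measured with no-wash dye; % is set by controls: 0 for no effect and ±100 for the full control effect; nearly all actives have a fitted effect of over 65% in size.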 The method in brief:
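Kinetic fluorescence at 1 cycle/sec tracked intracellular calcium in force-coupled, tetracycline-inducible HEK293 T-REx D1 cells. Loss of response to an EC80 dopamine dose, given 180 s after compound, marked antagonists.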

Assay [12] in a line: Validation screen for small molecules that induce genotoxicity in human embryonic kidney (HEK293T) cells expressing luciferase-tagged ELG1 (AID 493106). Note: 0% is about no effect. An outline of the steps: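 Cells were dispensed at 2,000 per well, then 23 nL compound or DMSO was pinned in. After 16 hr at 37 °C and 5% CO2, ONE-Glo reagent was added. Luciferase activity was measured following 30 min at room temperature.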

Assay [13] deals with ATPase family AAA domain-containing protein 5 (Homo sapiens) (UniProt Q96QE3). The assay can be described thus: Validation screen for small molecules that inhibit ELG1-dependent DNA repair in human embryonic kidney (HEK293T) cells expressing luciferase-tagged ELG1 (AID 493107). Note: nearly all actives have a fitted effect of over 70% in size. Note: potency is the fitted concentration of half-maximal effect. An outline of the steps:
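Cells are dispensed in 1536-well format, then 5-fluorouridine and compound are pinned in. After a 16 hr incubation at 37 °C and 5% CO2, ONE-Glo is added and luciferase measured on a CCD imager.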

Assay [14] addresses Thyrotropin-releasing hormone receptor (Homo sapiens) (UniProt P34981). The assay can be described thus: qHTS for Small Molecule Agonists and Allosteric Enhancers of Human TRH Receptor: Validation Screen for Agonists (AID 493127;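 active = calcium activation more than 3 SD above the typical response in the agonist read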;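 note: intracellular calcium rise by fluo-8 fluorescence before TRH EC20 addition; 0% is about no effect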). As to conditions: TRH receptor agonist cell assay; at 2 µM; stronger effect = higher value. The method in brief:
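Compounds are added by online pintool to dye-loaded TRHR cells while fluorescence is recorded every second. A rise in calcium signal during the agonist read marks activation; a later 10 nM TRH addition (EC20) serves the separate enhancer mode.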

Assay [15] in a line: Nrf2 qHTS screen for inhibitors: Validation (AID 493153; active = well fitted inhibition curve with a large enough effect in the main read-out, with a control signal flat, not every such curve was filed as active). The note with it: Potency: luciferase luminescence; viability change: measured here: cytotoxicity max response. An outline of the steps: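 A549 ARE_Fluc, 5% FBS OPTI-MEM; cpd titration, 18-24 h, 37°C/5% CO2. Read 1: CellTiter-Fluor (Ex 405/Em 525), cytotox. Read 2: luciferase lum, Nrf2 activity.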
Assay [16] can be described thus: qHTS for Inhibitors of Cell Surface uPA Generation: Validation Assay (AID 493164).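 Note: RAW 264.7 macrophage cells exposed to compound for 18 h; 0% is about no effect.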 An outline of the steps: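 ATP-Lite luminescence read-out: ATP remains high when uPA activity-dependent LF translocation into the cytoplasm is blocked. RAW 264.7 cells, 18 h compound exposure at 37 C; 7-point titration, 2.45 nM to 38.3 uM final.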
Assay [17] addresses Thioredoxin reductase 1, cytoplasmic (Rattus norvegicus) (UniProt O89049). The assay can be described thus: qHTS Assay for Inhibitors of Mammalian Selenoprotein Thioredoxin Reductase 1 (TrxR1) (AID 488773).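 Note: drop in NADPH fluorescence over an 8 min run after selenite addition; series mostly up to about 57 µM; % is set by controls: 0 for no effect and ±100 for the full control effect; nearly all actives have a fitted effect of over 40% in size.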 As to conditions: Potency: inhibition. The method in brief: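 Inhibition is scored from the loss of NADPH fluorescence between first and last reads of an 8-min kinetic run. Selenite (400 uM) was the substrate, added after 15 min compound preincubation at room temperature.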

Assay [18] addresses Chromobox protein homolog 1 (Homo sapiens) (UniProt P83916). The assay can be described thus: qHTS Validation Assay for Inhibitors of HP1-beta Chromodomain Interactions with Methylated Histone Tails (AID 488953).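 Note: loss of AlphaScreen luminescence from HP1-beta binding biotinylated H3K9me3 peptide; series mostly up to about 110 µM; % is set by controls: 0 for no effect and ±100 for the full control effect; nearly all actives have a fitted effect of over 50% in size.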 The method in brief: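 Disruption of preformed HP1-beta:H3K9me3 peptide complexes (both 50 nM, PBS pH 7.4 with 0.01% Tween-20) is measured by AlphaScreen after 30 min compound exposure at room temperature, using streptavidin donor and nickel chelate acceptor beads at 10 ug/mL final.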

The target in assay [19] is ATP-dependent 6-phosphofructokinase (Trypanosoma brucei brucei) (UniProt O15648). Nature of the assay: qHTS Assay to Find Inhibitors of T. brucei phosphofructokinase: hit validation (AID 492961).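 Note: luminescence reports ADP formed as PFK phosphorylates fructose-6-phosphate with ATP; series mostly up to about 51 µM; % is set by controls: 0 for no effect and ±100 for the full control effect.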 An outline of the steps:
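Percent activity derived from corrected luminescence, normalized between 0x and 1x enzyme controls, then fitted to concentration-response curves. Conditions: 1.25 nM PFK, 0.1 mM ATP, 0.5 mM F6P, 45 min RT.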

Chain of ATPase family AAA domain-containing protein 5 (Homo sapiens) (Q96QE3 whole entry, looked up, the tested form may be a part): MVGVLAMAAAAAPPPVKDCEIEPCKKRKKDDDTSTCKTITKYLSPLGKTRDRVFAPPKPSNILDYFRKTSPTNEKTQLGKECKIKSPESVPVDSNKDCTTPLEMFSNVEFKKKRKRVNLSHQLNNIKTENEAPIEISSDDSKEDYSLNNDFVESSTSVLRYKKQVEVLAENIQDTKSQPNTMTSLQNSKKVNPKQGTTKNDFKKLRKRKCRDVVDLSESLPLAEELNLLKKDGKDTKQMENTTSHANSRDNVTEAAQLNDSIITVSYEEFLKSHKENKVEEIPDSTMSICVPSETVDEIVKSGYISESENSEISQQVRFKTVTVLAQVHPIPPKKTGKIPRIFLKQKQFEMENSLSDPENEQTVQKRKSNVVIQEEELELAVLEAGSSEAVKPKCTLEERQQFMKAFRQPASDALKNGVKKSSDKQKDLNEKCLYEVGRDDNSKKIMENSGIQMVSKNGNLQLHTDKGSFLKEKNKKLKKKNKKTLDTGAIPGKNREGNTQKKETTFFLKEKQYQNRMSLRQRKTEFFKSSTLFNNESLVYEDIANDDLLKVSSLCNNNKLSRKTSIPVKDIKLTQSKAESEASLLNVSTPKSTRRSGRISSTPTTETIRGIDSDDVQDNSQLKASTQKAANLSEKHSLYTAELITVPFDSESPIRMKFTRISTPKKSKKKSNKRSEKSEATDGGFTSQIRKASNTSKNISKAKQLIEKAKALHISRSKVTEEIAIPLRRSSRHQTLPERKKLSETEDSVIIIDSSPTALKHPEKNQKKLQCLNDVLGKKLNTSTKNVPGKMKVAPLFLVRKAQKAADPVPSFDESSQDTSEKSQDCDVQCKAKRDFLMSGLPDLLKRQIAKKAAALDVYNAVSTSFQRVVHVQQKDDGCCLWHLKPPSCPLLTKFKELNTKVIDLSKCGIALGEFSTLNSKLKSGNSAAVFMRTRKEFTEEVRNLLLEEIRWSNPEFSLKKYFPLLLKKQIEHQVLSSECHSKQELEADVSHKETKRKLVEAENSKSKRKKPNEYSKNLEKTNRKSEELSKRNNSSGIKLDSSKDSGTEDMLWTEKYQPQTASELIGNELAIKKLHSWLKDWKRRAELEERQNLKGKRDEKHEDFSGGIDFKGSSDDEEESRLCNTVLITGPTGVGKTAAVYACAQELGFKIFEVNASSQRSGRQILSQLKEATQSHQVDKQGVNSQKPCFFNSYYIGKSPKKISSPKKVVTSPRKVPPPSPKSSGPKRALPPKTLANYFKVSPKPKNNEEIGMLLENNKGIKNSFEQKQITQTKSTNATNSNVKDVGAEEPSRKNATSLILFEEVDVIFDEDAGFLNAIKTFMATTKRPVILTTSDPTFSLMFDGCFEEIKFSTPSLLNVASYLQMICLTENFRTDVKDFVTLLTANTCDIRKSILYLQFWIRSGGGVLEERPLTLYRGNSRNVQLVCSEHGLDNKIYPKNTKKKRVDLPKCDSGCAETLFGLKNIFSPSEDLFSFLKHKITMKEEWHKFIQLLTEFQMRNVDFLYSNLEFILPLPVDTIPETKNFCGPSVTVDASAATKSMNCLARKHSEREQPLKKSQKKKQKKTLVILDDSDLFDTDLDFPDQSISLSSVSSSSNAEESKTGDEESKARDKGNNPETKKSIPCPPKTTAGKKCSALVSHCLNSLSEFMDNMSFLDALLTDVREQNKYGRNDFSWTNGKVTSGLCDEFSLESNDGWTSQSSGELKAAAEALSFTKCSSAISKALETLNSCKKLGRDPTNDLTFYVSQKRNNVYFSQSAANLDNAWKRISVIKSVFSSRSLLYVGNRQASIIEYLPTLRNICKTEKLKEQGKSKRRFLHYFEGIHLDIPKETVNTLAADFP
Chain of Transient receptor potential cation channel subfamily V member 1 (Homo sapiens) (Q8NER1 whole entry, looked up): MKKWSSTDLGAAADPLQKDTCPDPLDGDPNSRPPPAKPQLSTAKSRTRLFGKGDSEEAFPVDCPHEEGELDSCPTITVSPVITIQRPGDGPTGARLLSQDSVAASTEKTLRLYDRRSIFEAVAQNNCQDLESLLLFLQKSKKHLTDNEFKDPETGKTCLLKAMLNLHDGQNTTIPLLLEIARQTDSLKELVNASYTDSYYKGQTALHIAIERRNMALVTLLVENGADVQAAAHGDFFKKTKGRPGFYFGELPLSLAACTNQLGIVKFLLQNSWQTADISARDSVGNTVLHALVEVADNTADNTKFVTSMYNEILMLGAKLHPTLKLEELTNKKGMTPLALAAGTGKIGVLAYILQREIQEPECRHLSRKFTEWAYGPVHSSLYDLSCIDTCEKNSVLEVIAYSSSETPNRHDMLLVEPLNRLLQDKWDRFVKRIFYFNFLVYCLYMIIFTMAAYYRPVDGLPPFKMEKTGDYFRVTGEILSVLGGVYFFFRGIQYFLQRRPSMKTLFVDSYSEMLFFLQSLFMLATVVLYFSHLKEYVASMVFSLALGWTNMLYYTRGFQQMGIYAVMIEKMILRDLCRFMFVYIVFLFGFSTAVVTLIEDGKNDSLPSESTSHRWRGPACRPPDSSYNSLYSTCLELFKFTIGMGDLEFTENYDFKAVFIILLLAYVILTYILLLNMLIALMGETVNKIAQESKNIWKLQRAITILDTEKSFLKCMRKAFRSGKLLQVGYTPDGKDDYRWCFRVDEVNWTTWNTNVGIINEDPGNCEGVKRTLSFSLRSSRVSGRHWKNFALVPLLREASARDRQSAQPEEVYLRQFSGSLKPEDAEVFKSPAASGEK
Chain of Thyrotropin receptor (Homo sapiens) (P16473 whole entry, looked up): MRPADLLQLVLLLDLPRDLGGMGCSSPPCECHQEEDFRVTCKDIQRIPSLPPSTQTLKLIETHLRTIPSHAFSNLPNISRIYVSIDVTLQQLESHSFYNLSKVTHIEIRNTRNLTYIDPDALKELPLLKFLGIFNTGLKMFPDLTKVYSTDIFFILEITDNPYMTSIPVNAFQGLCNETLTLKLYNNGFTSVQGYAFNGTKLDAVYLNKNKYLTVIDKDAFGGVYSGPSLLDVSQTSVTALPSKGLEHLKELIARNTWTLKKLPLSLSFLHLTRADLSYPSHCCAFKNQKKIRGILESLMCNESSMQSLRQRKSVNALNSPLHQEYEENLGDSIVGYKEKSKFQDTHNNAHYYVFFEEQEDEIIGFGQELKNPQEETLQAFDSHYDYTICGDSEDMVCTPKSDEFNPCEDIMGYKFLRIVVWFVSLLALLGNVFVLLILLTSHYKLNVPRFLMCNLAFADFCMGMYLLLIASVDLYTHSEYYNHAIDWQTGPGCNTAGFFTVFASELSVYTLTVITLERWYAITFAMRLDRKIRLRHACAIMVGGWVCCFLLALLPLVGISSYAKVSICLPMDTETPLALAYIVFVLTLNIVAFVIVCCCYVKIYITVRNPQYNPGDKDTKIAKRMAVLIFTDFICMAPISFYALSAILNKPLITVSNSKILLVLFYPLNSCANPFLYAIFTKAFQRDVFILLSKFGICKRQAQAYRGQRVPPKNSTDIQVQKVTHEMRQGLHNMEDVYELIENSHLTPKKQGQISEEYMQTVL
Chain of D(1A) dopamine receptor (Homo sapiens) (P21728 whole entry, looked up): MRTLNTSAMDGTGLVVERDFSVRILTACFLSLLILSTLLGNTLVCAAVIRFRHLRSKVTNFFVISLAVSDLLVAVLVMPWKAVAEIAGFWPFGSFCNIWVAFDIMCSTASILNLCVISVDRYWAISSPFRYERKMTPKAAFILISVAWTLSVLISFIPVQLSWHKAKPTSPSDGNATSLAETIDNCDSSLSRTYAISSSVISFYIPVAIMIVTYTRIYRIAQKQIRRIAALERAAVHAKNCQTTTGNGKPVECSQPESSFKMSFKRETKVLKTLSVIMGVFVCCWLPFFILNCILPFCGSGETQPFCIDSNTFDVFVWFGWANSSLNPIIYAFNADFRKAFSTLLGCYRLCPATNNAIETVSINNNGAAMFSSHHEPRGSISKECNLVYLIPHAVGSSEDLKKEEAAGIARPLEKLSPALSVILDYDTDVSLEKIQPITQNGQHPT
Chain of Methanococcus maripaludis chaperonin (MmCpn) (Q6LX38 1-543): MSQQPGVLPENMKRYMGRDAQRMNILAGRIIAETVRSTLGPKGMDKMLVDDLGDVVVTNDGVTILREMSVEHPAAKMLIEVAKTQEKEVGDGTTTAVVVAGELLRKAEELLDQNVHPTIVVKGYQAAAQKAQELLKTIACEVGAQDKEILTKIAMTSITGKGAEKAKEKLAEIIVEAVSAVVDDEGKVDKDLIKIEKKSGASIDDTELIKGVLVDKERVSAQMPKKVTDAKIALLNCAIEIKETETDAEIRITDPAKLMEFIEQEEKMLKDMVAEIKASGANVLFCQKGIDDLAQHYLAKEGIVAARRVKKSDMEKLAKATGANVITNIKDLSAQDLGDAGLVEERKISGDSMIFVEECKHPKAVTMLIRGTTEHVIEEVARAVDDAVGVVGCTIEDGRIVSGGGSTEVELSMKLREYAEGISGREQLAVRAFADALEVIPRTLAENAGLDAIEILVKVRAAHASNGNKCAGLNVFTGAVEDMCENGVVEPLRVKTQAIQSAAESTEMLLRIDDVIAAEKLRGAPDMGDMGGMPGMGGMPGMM
Chain of Thyrotropin-releasing hormone receptor (Homo sapiens) (P34981 whole entry, looked up): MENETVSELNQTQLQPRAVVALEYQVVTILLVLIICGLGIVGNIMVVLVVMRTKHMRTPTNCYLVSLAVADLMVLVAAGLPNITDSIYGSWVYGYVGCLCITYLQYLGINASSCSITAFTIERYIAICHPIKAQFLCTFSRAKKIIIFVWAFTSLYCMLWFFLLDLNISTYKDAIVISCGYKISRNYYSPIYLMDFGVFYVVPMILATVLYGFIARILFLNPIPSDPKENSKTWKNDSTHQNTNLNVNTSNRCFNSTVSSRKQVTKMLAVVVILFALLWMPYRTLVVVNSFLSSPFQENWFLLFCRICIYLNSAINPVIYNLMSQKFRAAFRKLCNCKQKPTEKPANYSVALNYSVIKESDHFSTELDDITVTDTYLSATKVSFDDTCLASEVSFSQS
Chain of Chromobox protein homolog 1 (Homo sapiens) (P83916 whole entry, looked up): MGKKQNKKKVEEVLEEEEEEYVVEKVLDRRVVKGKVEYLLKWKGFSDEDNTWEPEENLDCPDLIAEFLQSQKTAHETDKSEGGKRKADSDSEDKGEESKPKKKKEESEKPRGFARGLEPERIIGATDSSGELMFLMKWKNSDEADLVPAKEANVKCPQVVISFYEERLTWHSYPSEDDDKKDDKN

For the compound `NC(=O)CI`, the Potency result in assay [1], in assay [2], in [4], in [9], in assay [10] and in assay [11] was “inactive” throughout. Further, the Potency result in assay [12], in [13] and in assay [15] was “inactive” throughout. Moreover, the outcome in assay [3], in assay [6], in assay [7], in assay [8] and in assay [16] was inactive. Moreover, in assay [5], the Potency was 8.91 µM (active). Moreover, in assay [14], the activation was -0.125% (inactive). In addition, the viability change in assay [15] came to 7.18%.
`Clc1ccc(N2CC3CCC(C2)N3)nn1`: the Potency entry in assay [1], in [2], in [17], in assay [4], in assay [5] and in assay [9] was “inactive” in each case. The Potency entry in [10], in [11], in [13] and in [15] was “inactive” each time. Moreover, the outcome in [3], in assay [6], in assay [7] and in assay [16] was inactive. Moreover, in [14], the activation is 1.19% (inactive). Besides, in assay [15], the viability change turned out to be 4.91%.
As for `CC(Cc1ccc(OCC(=O)O)cc1)NCC(O)c1cccc(Cl)c1` (stereo not drawn), the Potency entry in assay [1], in assay [2], in assay [17], in assay [4], in [5] and in assay [18] was “inactive” throughout. Also, the Potency entry in assay [9], in [10], in assay [11], in assay [12], in assay [13] and in [15] was “inactive” each time. The result in [6], in assay [7], in assay [8] and in assay [16] was inactive. In assay [14], the activation was 0.5% (inactive). In addition, in [15], the viability change was -9.13%.
For `CCCCCCC(C)(C)c1ccc([C@@H]2C[C@H](O)CC[C@H]2CCCO)c(O)c1`, the Potency is 4.65 µM (active) in assay [1], 11.7 µM (active) in [2] and 16.4 µM (active) in [13]. Moreover, the Potency result in assay [17], in assay [4], in assay [5], in assay [9], in assay [11] and in [12] was “inactive” throughout. For the same compound, the Potency entry in [15] was “inactive”. In addition, the compound was classed as inactive in [6], in assay [7], in assay [8] and in assay [16]. In assay [14], the activation was 1.06% (inactive). Besides, the viability change in assay [15] is 3.03%.
Turning to `NC(Cc1ccc(N(CCCl)CCCl)cc1)C(=O)O` (stereo not drawn), the Potency in assay [1] is 14.7 µM (active); in assay [2] it was 8.28 µM (active). Further, the outcome in [3], in assay [6], in assay [7], in assay [8] and in assay [16] was inactive. The Potency entry in assay [4], in assay [5], in assay [9], in assay [10], in assay [11] and in assay [13] was “inactive” throughout. Besides, the activation in [14] was -0.125% (inactive).
Turning to `O=C1CC[C@@]2(O)C3Cc4ccc(O)c5c4C2(CCN3CC2CC2)[C@H]1O5` (stereo partly drawn), the Potency result in assay [1], in assay [2], in assay [17], in [5], in assay [9] and in [10] was “inactive” in each case. Also, the Potency entry in assay [11], in assay [19], in [12], in [13] and in assay [15] was “inactive” in each case. Besides, the outcome in assay [3], in [6], in assay [7] and in [16] was inactive. Also, the activation in [14] is 1.31% (inactive). The viability change in assay [15] is -12.7%.
